Assay results from PubChem BioAssay AID686996 (Broad Institute, 2013).
“And” between values parts separate entries of the source, which are not always exact repeats. Equal values may be shown once. Out of some 350,000 compounds screened, about 1,900 (0.54%) were called active.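 The calls were made as follows: active = mean inhibition across replicates at least about 35%, with every replicate also reaching that limit (limit read from the data); inconclusive = only one of the two criteria met; inactive = neither criterion met.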 Many of the other results were omitted from the sample, so actives are more common in it than they were.

What follows are compounds tested against Caspase-6 (Homo sapiens) (UniProt P55212) (assay: human caspase-6 inhibitors, primary screen, biochemical, VEID-R110 fluorescence, single point, set 2 (AID 686996;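 also: 0% = median of neutral control wells and 100% = no fluorescence left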)). Conditions: purified caspase-6, Z-VEID-R110 cleavage fluorescence; at 12.5 µM; stronger effect = higher value.
Chain of Caspase-6 (Homo sapiens) (P55212 24-179 limits assumed): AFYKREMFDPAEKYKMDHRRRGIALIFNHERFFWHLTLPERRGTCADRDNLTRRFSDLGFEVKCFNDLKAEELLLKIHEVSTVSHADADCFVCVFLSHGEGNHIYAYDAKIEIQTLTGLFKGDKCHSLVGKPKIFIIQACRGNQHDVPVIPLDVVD
Chain of Caspase-6 (Homo sapiens) (P55212 194-293 limits assumed): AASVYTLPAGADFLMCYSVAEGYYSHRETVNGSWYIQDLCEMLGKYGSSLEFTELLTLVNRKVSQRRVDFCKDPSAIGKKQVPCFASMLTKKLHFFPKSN

Row | Structure (SMILES) | inhibition
1 | N#C[C@H]1[C@@H](c2ccccc2C2=CCCC2)[C@H](CO)N1C(=O)c1cccc(F)c1 | 0.224% (inactive)
2 | CC1CCCN(C(=O)c2cc(-c3ccco3)nc3ccccc23)C1 (centres undefined) | 2.88% (inactive)
3 | Cc1ccc(S(=O)(=O)N2CCN(C(=O)COC(=O)c3c(C)cc(C)cc3C)CC2)c(C)c1 | 0.238% (inactive)
4 | CC(C)NC(=O)N(C)C[C@H]1Oc2ncc(C#CC3CC3)cc2C(=O)N([C@H](C)CO)C[C@@H]1C | -0.116% (inactive)
5 | O=C(C[C@H]1CC[C@H]2[C@@H](COC[C@@H](O)CN2CC2CCOCC2)O1)NCc1ccc(Cl)cc1 | -3.23% (inactive)
6 | C[C@@H]1CN([C@@H](C)CO)C(=O)c2cc(NC(=O)Nc3cccc4ccccc34)ccc2O[C@@H]1CN(C)C(=O)NC1CCCCC1 | 0.662% (inactive)
7 | CCOC(=O)c1ccc(Nc2cc3ccccc3c(=O)[nH]2)cc1 | 87.8% (active)
8 | CCO[C@H]1OC(C(=O)N2CCCCCCC2)=C[C@@H](c2ccc(C(F)(F)F)cc2)[C@@H]1CCCO | -1.98% (inactive) and 3.38% (inactive)
9 | CCC(=O)N1CCCCN2[C@H](C1)[C@@H](c1ccc(C#CCOC)cc1)[C@@H]2CO | -1.73% (inactive)
10 | Cc1cc(/C=N/Nc2ccc([N+](=O)[O-])cn2)c(C)n1-c1cccc(C(=O)O)c1 | 40.7% (active)
11 | O=C(O)CCC(=O)NCc1ccc2[nH]c3c(c2c1)CCCC3 | 41.9% (active)
12 | O=C(C[C@@H]1C=C[C@H](NC(=O)C2CCOCC2)[C@H](CO)O1)NCc1ccncc1 | -0.812% (inactive)
13 | CC1(C(=O)Nc2ccc3c(c2)OCCO3)CN(S(C)(=O)=O)CC(=O)N1Cc1cccc(F)c1 (centres undefined) | 1.36% (inactive)
14 | C[C@H]1CN([C@@H](C)CO)C(=O)c2cc(-c3ccncc3)cnc2O[C@@H]1CN(C)C(=O)c1cccc(F)c1 | 1.35% (inactive)
15 | C[C@@H]1CN([C@@H](C)CO)C(=O)c2cc(C#CC3CC3)cnc2O[C@@H]1CN(C)C(=O)Cc1ccccn1 | 0.481% (inactive)
16 | C[C@H](CO)N1C[C@H](C)[C@H](CN(C)C(=O)Nc2cccc(Cl)c2Cl)OCc2ccccc2-c2ccccc2C1=O | 0.728% (inactive)
17 | CC(C)(C)[S@@](=O)N1Cc2cc(C(=O)O)nc(-c3cccc(-c4cccc(F)c4)c3)c2[C@H]1CCO | -2.52% (inactive)
18 | COc1ccc2c3c(n(C)c2c1)[C@H](CO)N(CC1CCCCC1)CC31CCN(Cc2nccs2)CC1 | -2.93% (inactive)
19 | CC=Cc1ccc2n(c1=O)C[C@@H]1[C@@H](CO)[C@H](C(=O)NCCc3ccccc3)N(C(C)=O)[C@H]21 (mixture of isomers) | 61.2% (active)
20 | O=C(NC[C@@H]1N[C@@H](CO)[C@H]1c1ccc(-c2cccnc2)cc1)c1cccc(F)c1 | 0.599% (inactive)

Row | Structure (SMILES) | inhibition
21 | C[C@H]1CN([C@@H](C)CO)S(=O)(=O)c2ccc(-c3cccc(C#N)c3)cc2O[C@H]1CN(C)C(=O)c1ccccc1 | 5.87% (inactive)
22 | C[C@@H]1CN([C@@H](C)CO)C(=O)c2cccc(NS(=O)(=O)c3ccc(Cl)cc3)c2O[C@@H]1CN(C)Cc1ccccc1 | 0.793% (inactive)
23 | CC(=O)N1CC2(C1)[C@H](c1ccccc1)[C@@H](CO)N2C(=O)Cc1ccccc1 | 0.826% (inactive)
24 | CCCN1[C@H](C(=O)N[C@H](C)c2ccccc2)[C@@H](CO)[C@@H]2Cn3c(ccc(-c4ccccc4)c3=O)[C@@H]21 | -1.76% (inactive)
25 | Cc1cc(/C=C2\SC(=O)N(C)C2=O)c(C)n1-c1cccc(C(=O)O)c1 | 39.2% (active)
26 | C[C@@H]1CCCCO[C@H](CN(C)C)[C@H](C)CN([C@@H](C)CO)C(=O)c2cc(NC(=O)Cc3ccccc3)ccc2O1 | -0.443% (inactive)
27 | CC(C)CN1C(=O)CN(S(C)(=O)=O)CC1(C)C(=O)NCc1ccccc1 (centres undefined) | -0.689% (inactive)
28 | C[C@H](O)C#Cc1ccc2c(c1)O[C@H](CN(C)Cc1cccnc1)[C@H](C)CN([C@H](C)CO)S2(=O)=O | -2.82% (inactive)
29 | COc1ccc(Cl)cc1NC(=O)CCS(=O)(=O)c1ccc(Br)cc1 | 87.9% (active)
30 | O=C(NNC(=O)c1cc(S(=O)(=O)N2CCCCC2)ccc1Cl)c1ccccc1O | 0.767% (inactive)
31 | C[C@H](CO)N1C[C@H](C)[C@@H](CN(C)Cc2cccc(F)c2)Oc2cc(C#CC3CC3)ccc2S1(=O)=O | 0.411% (inactive)
32 | O=C(N[C@@H]1CC[C@@H](CC(=O)N2CCc3ccccc3C2)O[C@H]1CO)C1CC1 | -3.42% (inactive)
33 | C[C@H](CO)N1C[C@H](C)[C@H](CN(C)Cc2ccncc2)Oc2ccc(N(C)C)cc2C1=O | 2.63% (inactive)
34 | C[C@H](CO)N1C[C@H](C)[C@H](CN(C)Cc2ccc(C(=O)O)cc2)Oc2ncc(-c3ccccc3)cc2C1=O | -1.47% (inactive)
35 | Cc1cc(/C=C2/SC(=O)N(CC(=O)OC(C)C)C2=O)c(C)n1C | 1.11% (inactive)
36 | C[C@H]1CN([C@@H](C)CO)C(=O)Cc2cc(NS(=O)(=O)c3ccccc3)ccc2O[C@H]1CN(C)Cc1ccc(C(=O)Nc2ccccc2N)cc1 | -0.988% (inactive)
37 | CCC(=O)N(C)C[C@@H]1Oc2cc(C#CCN(C)C)ccc2S(=O)(=O)N([C@H](C)CO)C[C@H]1C | -0.78% (inactive)
38 | COc1ccc(Cl)cc1NC(=O)CCS(=O)(=O)c1cc2c(cc1C)NC(=O)CO2 | 0.689% (inactive)
39 | CN(C)CC(=O)N[C@H]1CC[C@H](CCNC(=O)Nc2ccc(F)cc2)O[C@H]1CO | 2.23% (inactive)
